# Values joined by “and” are separate entries in the source; they are usually repeats but may differ in a detail not shown here. Equal values may be shown once. Unmarked numbers belong to inactive results. Results filed as inconclusive are left out. Entries that show only a call come without a potency. Active and inactive are the calls of the source. Unless noted, calls come from the whole dose curve; as a rule, active = well fitted curve in the direction sought with a large enough effect in the repeat runs; inconclusive = weak or mixed curves; inactive = no such curve, though single readings can be large; an effect the other way counts as inactive or inconclusive.
# Legend:
# [1] = qHTS assay to identify small molecule antagonists of the glucocorticoid receptor (GR) signaling pathway - cell viability counter screen (AID 720693); note: nearly all actives have a fitted effect of over 55% in size; note: potency is the fitted concentration of half-maximal effect
# [2] = qHTS assay for identifying genotoxic compounds that show differential cytotoxicity against isogenic chicken DT40 cell lines with known DNA damage response pathways - wild type cell line (AID 743012); note: nearly all actives have a fitted effect of over 60% in size; note: potency is the fitted concentration of half-maximal effect
# Outline: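 Viability of DNA repair-proficient chicken DT40 cells was assessed by CellTiter-Glo luminescence following 40 h compound exposure at 37 C/5% CO2.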
# [3] = qHTS assay for identifying genotoxic compounds that show differential cytotoxicity against isogenic chicken DT40 cell lines with known DNA damage response pathways - Rev3 mutant cell line (AID 743014); note: nearly all actives have a fitted effect of over 55% in size; note: potency is the fitted concentration of half-maximal effect
# [4] = qHTS assay to identify small molecule antagonists of the androgen receptor (AR) signaling pathway - cell viability counter screen (AID 743033; note: nearly all actives have a fitted effect of over 45% in size; note: potency is the fitted concentration of half-maximal effect)
# [5] = qHTS assay to identify small molecule antagonists of the androgen receptor (AR) signaling pathway using the MDA cell line - cell viability counter screen (AID 743041; note: nearly all actives have a fitted effect of over 45% in size; note: potency is the fitted concentration of half-maximal effect)
# Outline: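 Using the breast carcinoma line MDA-kb2 AR-luc, test chemicals were co-incubated with R1881 for 16 h; CellTiter-Fluor reagent, added at 15.5 h, provided a fluorescence measure of live cells.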
# [6] = qHTS assay for identifying genotoxic compounds that show differential cytotoxicity against isogenic chicken DT40 cell lines with known DNA damage response pathways - Rad54/Ku70 mutant cell line (AID 743015); note: nearly all actives have a fitted effect of over 60% in size; note: potency is the fitted concentration of half-maximal effect
# [7] = target: Androgen receptor (Homo sapiens) (UniProt P10275); test: qHTS assay to identify small molecule antagonists of the androgen receptor (AR) signaling pathway (AID 743035; active = well fitted inhibition curve with a large enough effect in the signal ratio in the repeat runs, not every such curve was filed as active; the % refers to the signal ratio)
# Outline: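 Reporter HEK293 cells were exposed to compounds and R1881 overnight (16 h, 37C); beta-lactamase activity was then quantified by FRET fluorescence.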
# [8] = target: Androgen receptor (Homo sapiens) (UniProt P10275); test: qHTS assay to identify small molecule agonists of the androgen receptor (AR) signaling pathway using the MDA cell line (AID 743040; note: nearly all actives have a fitted effect of over 20% in size)
# Outline: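 Stable MMTV-luciferase reporter in MDA-kb2 cells; note the promoter carries GR as well as AR response elements. 16 h compound treatment, 37C, 0% CO2; ONE-Glo luminescence endpoint.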
# [9] = target: Androgen receptor (Homo sapiens) (UniProt P10275); test: qHTS assay to identify small molecule antagonists of the androgen receptor (AR) signaling pathway using the MDA cell line (AID 743042; note: nearly all actives have a fitted effect of over 55% in size)
# Outline: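 Antagonist mode: compounds plus R1881 agonist added to MDA-kb2 AR-luc cells, incubated 16 h at 37C. Luciferase reporter luminescence quantified, with multiplexed CellTiter-Fluor readout for cell viability.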
# Sequence of Androgen receptor (Homo sapiens) (P10275 whole entry, looked up): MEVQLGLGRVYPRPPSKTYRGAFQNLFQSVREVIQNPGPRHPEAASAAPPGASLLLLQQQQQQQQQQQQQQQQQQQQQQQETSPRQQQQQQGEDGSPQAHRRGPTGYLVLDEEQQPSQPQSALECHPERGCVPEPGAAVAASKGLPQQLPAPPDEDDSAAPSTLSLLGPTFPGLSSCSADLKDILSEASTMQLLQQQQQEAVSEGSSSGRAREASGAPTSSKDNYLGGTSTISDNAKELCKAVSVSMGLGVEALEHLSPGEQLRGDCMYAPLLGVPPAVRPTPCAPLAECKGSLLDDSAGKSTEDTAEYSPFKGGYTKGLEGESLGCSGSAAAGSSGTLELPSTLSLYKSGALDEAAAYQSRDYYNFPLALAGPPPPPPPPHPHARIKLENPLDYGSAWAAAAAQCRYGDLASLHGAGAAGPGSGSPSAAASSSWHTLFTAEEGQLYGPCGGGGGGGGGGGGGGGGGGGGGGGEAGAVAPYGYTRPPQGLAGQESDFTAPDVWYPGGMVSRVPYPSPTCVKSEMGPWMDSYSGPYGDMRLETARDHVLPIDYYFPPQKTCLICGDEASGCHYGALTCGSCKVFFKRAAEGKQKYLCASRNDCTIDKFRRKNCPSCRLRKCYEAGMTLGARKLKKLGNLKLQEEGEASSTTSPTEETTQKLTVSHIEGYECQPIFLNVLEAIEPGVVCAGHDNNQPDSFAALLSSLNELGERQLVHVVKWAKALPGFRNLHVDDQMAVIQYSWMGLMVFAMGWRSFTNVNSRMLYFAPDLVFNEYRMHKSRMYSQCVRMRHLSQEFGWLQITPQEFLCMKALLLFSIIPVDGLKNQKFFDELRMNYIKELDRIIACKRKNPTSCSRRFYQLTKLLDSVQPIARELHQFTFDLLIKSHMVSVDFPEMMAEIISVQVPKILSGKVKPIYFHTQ
smiles,measurement,setting,value
c1ccc(CNCCNCc2ccccc2)cc1,Potency,[1],inactive
same,Potency,[2],inactive
same,Potency,[3],inactive
same,Potency,[4],inactive
same,Potency,[5],inactive
C=CC(=O)OCCOCCOCCOCCOC(=O)C=C,Potency,[1],49.2 µM (active) and 48.5 µM (active)
same,Potency,[2],13.8 µM (active) and 12.1 µM (active)
same,Potency,[3],8.68 µM (active) and 6.06 µM (active)
same,Potency,[4],24.7 µM (active)
same,Potency,[5],30.4 µM (active)
S=C([S-])NCCNC(=S)[S-].[Mn+2],Potency,[1],inactive
same,Potency,[2],61.1 µM (active)
same,Potency,[4],inactive
same,Potency,[5],inactive
CCC(Cl)CCC(Cl)C(Cl)CC(Cl)C(Cl)C(Cl)CCl (stereo unspecified),Potency,[1],inactive
same,Potency,[3],inactive
same,Potency,[6],inactive
same,Potency,[4],inactive
O=C(OCCCCCCOC(=O)c1ccccc1)c1ccccc1,Potency,[1],inactive
same,Potency,[2],61.1 µM (active)
same,Potency,[3],61.1 µM (active)
same,Potency,[6],54.5 µM (active)
same,Potency,[5],inactive
C[C@@H](c1ncncc1F)C(O)(Cn1cncn1)c1ccc(F)cc1F (stereo partly specified),Potency,[1],inactive
same,Potency,[2],inactive
same,Potency,[3],inactive
same,Potency,[4],inactive
same,Potency,[7],inactive
same,Potency,[8],inactive
same,Potency,[5],inactive
same,Potency,[9],inactive
CCCOC(C(=O)OC1CCN(C)CC1)(c1ccccc1)c1ccccc1,Potency,[1],inactive
same,Potency,[2],5.96 µM (active)
same,Potency,[3],7.5 µM (active)
same,Potency,[5],inactive
Cc1oc(-c2ccccc2)nc1CCOc1cccc2c1ccn2CCC(=O)O,Potency,[1],inactive
same,Potency,[2],inactive
same,Potency,[4],inactive
same,Potency,[5],inactive
Nc1ncn([C@H]2C[C@H](O)[C@@H](CO)O2)c(=O)n1,Potency,[1],inactive
same,Potency,[2],0.106 µM (active)
same,Potency,[3],0.106 µM (active)
same,Potency,[6],0.0298 µM (active)
same,Potency,[5],inactive
CCCCC(CC)CN1C(=O)C2C3C=CC(C3)C2C1=O (stereo unspecified),Potency,[1],inactive
same,Potency,[2],38.6 µM (active)
same,Potency,[3],27.3 µM (active)
same,Potency,[5],inactive
O=C(O)c1ccc(S(=O)(=O)O)cc1C(=O)O,Potency,[1],inactive
same,Potency,[3],inactive
same,Potency,[6],inactive
same,Potency,[4],inactive
same,Potency,[5],inactive
CCOC(=O)c1cccnc1,Potency,[1],inactive
same,Potency,[3],inactive
same,Potency,[6],inactive
same,Potency,[4],inactive
same,Potency,[5],inactive
Cc1ccccc1S(=O)(=O)O,Potency,[1],inactive
same,Potency,[3],inactive
same,Potency,[6],inactive
same,Potency,[4],inactive
same,Potency,[5],inactive
Brc1c2ccccc2c(Br)c2ccccc12,"viability change, negative = cytotoxic",[1],-12.6% [at 7.04 µM]
same,"activity, negative = cytotoxicity",[3],2.95% [at 8.53 µM]
same,"activity change, negative = cytotoxicity",[6],3.28% [at 8.55 µM]
same,"activity change, negative = cytotoxicity",[4],0.327% [at 7.04 µM]
same,"viability change, negative = cytotoxic",[5],2.16% [at 8.47 µM]
NCC(=O)CCC(=O)O,Potency,[1],inactive
same,Potency,[3],inactive
same,Potency,[4],inactive
same,Potency,[5],inactive
CCCCCCCN,Potency,[1],inactive
same,Potency,[3],inactive
same,Potency,[6],inactive
same,Potency,[4],inactive
same,Potency,[5],inactive
CN(C)C(=O)NC1(c2ccccc2)CCN(CC[C@@]2(c3ccc(F)c(F)c3)CN(C(=O)c3ccccc3)CCO2)CC1,Potency,[1],inactive
same,Potency,[3],25.3 µM (active)
same,Potency,[4],inactive
same,Potency,[5],inactive
CN(C)c1ccc(/C=C/c2ccc([N+](=O)[O-])cc2)cc1,"viability change, negative = cytotoxic",[1],6.19% [at 7.04 µM]
same,"activity, negative = cytotoxicity",[3],-15.9% [at 8.53 µM]
same,"activity change, negative = cytotoxicity",[6],1.06% [at 8.55 µM]
same,"activity change, negative = cytotoxicity",[4],7.66% [at 7.04 µM]
same,"viability change, negative = cytotoxic",[5],-4.28% [at 8.47 µM]
